A short description of assay [1]: qHTS assay to identify small molecule antagonists of the estrogen related receptor (ERR) signaling pathway from Tox21 library - cell viability counter screen (AID 1224834). Further: nearly all actives have a fitted effect of over 30% in size. Summed up:
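ERR reporter cells, 2,000 per well, rested 6 h, then exposed to compound in DMSO for 17.5 hours at 37 C. Viability read as fluorescence after 30 min with CellTiter-Fluor.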

In assay [2] the target is Luciferin 4-monooxygenase (Photinus pyralis) (UniProt P08659). Put plainly: qHTS assay to identify small molecule inhibitors of firefly luciferase (AID 1224835). Further: series mostly up to about 120 µM; nearly all actives have a fitted effect of over 25% in size. Summed up:
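Inhibition of purified Photinus luciferase is measured by luminescence. Substrate levels (D-luciferin, ATP) sit at their KM values. Each compound is tested in a concentration series.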

The nature of assay [3]: qHTS assay to identify small molecule agonists of the constitutive androstane receptor (CAR) signaling pathway - cell viability counter screen (AID 1224836). Further: series mostly up to about 92 µM; nearly all actives have a fitted effect of over 45% in size. The method in brief: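 HepG2-CYP2B6-hCAR, 2500 cells/well, 4 h pre-incubation; cpd 15 conc + PK11195 0.75 uM final; 23 h, 37 C/5% CO2; CellTiter-Fluor, fluorescence.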
The nature of assay [4]: qHTS assay to identify small molecule antagonists of the constitutive androstane receptor (CAR) signaling pathway - cell viability counter screen (AID 1224837). Further: series mostly up to about 92 µM; nearly all actives have a fitted effect of over 45% in size. The method in brief: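 HepG2 cells stably carrying hCAR and CYP2B6-2.2kb reporter, stimulated with 50 nM CITCO and compounds at 15 concentrations for 23 h at 37 C. Viability measured by CellTiter-Fluor fluorescence.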

In assay [5] the target is Nuclear receptor subfamily 1 group I member 3 (Homo sapiens) (UniProt Q14994). The assay can be described thus: qHTS assay to identify small molecule antagonists of the constitutive androstane receptor (CAR) signaling pathway (AID 1224838). Further: nearly all actives have a fitted effect of over 40% in size. Summed up: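 HepG2 cells stably carrying hCAR and a CYP2B6-2.2kb luciferase reporter, seeded 4 hrs before compound (15 concentrations). Stimulated with 50 nM CITCO for 24 hr at 37 C. ONE-Glo luminescence read after 30 min at room temperature.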
Chain of Nuclear receptor subfamily 1 group I member 3 (Homo sapiens) (Q14994 whole entry, looked up): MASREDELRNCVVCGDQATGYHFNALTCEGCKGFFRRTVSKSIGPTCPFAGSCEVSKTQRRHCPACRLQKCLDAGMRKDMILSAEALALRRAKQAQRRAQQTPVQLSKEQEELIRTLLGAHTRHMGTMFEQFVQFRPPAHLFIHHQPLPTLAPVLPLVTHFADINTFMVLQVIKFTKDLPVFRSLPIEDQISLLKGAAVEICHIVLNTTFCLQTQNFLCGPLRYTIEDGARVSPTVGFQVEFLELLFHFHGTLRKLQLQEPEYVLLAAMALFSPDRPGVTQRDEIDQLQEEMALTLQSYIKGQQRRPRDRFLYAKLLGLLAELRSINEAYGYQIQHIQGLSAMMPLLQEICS

For assay [6] the target is unchanged. Put plainly: qHTS assay to identify small molecule agonists of the constitutive androstane receptor (CAR) signaling pathway (AID 1224839). Further: nearly all actives have a fitted effect of over 15% in size. Further: potency means the concentration at half of the fitted maximal effect. On activation: series mostly up to about 92 µM. The method in brief: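 HepG2-CYP2B6-hCAR cells, 2500/well, 4 h pre-incubation; compounds 15 conc.; PK11195 0.75 uM final; 24 h, 37 C/5% CO2; ONE-Glo luciferase read.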
Assay [7] in a line: qHTS assay to identify small molecule antagonists of the estrogen related receptor signaling pathway with the pleiotropic PPARgamma coactivator (PGC) from Tox21 10K library - cell viability counter screen (AID 1224840; active means well fitted cell-killing curve with a large enough effect in the repeat runs, not every such curve was filed as active; further: nearly all actives have a fitted effect of over 40% in size). Summed up: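 PGC/ERR cells (2,000/well) plated 6 h, then compound-treated for 17.5 h at 37 C. Viability measured by CellTiter-Fluor fluorescence after 30 min at 37 C, multiplexed with the pathway assay.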

For assay [8], the target named is Thyrotropin receptor (Homo sapiens) (UniProt P16473). Put plainly: qHTS assay to identify small molecule agonists of the thyroid stimulating hormone receptor (TSHR) signaling pathway (AID 1224843; calls by dose curve; further: nearly all actives have a fitted effect of over 45% in size). The method in brief:
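HEK293 cells stably bearing the thyrotropin receptor were plated at 800 cells/well and challenged with compound (30 min, RT). Accumulated cAMP was quantified via cAMP-d2 competing for cryptate-tagged antibody.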

The nature of assay [9]: qHTS assay to identify small molecule agonists of the hypoxia (HIF-1) signaling pathway - cell viability counter screen (AID 1224844; calls by dose curve; further: nearly all actives have a fitted effect of over 50% in size). Summed up:
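HRE-bla ME-180 cells, 2,000/well in 0.5% dialyzed FBS medium, treated 17 h at 37C with compounds. Viability read in the same wells as the bla reporter, by CellTiter-Glo luminescence after 30 min at room temperature.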

Assay [10] in a line: qHTS assay to identify small molecule agonists of H2AX (AID 1224845; active means well fitted activation curve with a large enough effect in the signal ratio in the repeat runs, not every such curve was filed as active; the % refers to the signal ratio). Summed up: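 Phospho-H2AX Ser139 measured by HTRF (ex 320 nm; em 665 and 620 nm) after 24 hr antibody incubation. Compounds, 15 concentrations, 0.76% DMSO, were applied to CHO-K1 cells for 3hr at 37C before lysis.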
Assay [11] can be described thus: qHTS assay to identify small molecule agonists of the hypoxia (HIF-1) signaling pathway (AID 1224846; active means well fitted activation curve with a large enough effect in the signal ratio in the repeat runs, not every such curve was filed as active; the % refers to the signal ratio). The method in brief:
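HRE-bla ME-180 beta-lactamase reporter cells in medium with 0.5% dialyzed FBS, pre-incubated 5 h then exposed to compounds 17 h at 37C, 5% CO2; reporter induction read with CCF4-AM FRET substrate.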

Assay [12] in a line: qHTS assay to identify small molecule agonists of H2AX - cell viability counter screen (AID 1224847; calls by dose curve;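 further: wild-type CHO-K1 cells; top concentration of the series differs between compounds; nearly all actives have a fitted effect of over 30% in size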). Summed up:
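Cells plated first: CHO-K1, 1000 per well in 10% FBS medium, incubated overnight at 37C. Then 15-point compound titration added (final DMSO 0.76%) for 3 hr. Finally CellTiter-Glo added and luminescence read.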

Assay [13] in a line: qHTS RealTime-Glo MT Cell Viability Assay in HepG2 cells - 24 hour (AID 1224867). Further: nearly all actives have a fitted effect of over 50% in size. Summed up: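 Viability was tracked continuously by NanoLuc luminescence from prosubstrate reduced by living HepG2 cells, at successive time points over 40 h of compound exposure. Cells with reagent were preincubated 5 h at 37 °C before compound addition.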
Assay [14] is described as follows: qHTS RealTime-Glo MT Cell Viability Assay in HEK293 cells - 32 hour (AID 1224868). Further: top concentration of the series differs between compounds; nearly all actives have a fitted effect of over 50% in size. The method in brief:
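Viability tracked continuously by luminescence as live cells reduce a prosubstrate for NanoLuc; HEK293 cells preincubated 5 h, compound-treated at 37 C, and read at 0, 8, 16, 24, 32 and 40 h.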

Assay [15] in a line: A CellTox Green Cytotoxicity Assay to monitor cytotoxicity in HEK293 cells - 0 hour (AID 1224869). Further: nearly all actives have a fitted effect of over 50% in size. Summed up:
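HEK293 cells, 600/well, were preincubated 5 hours and then exposed to compounds at 37 C for up to 40 hours. A cell-impermeant cyanine dye staining dead-cell DNA was read by fluorescence at 0, 8, 16, 24, 32 and 40 h time points.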

Structures are written as SMILES. A number with no mark means an inactive call. Results filed as inconclusive are left out. The source made the active and inactive calls. Unless noted, the call rests on the fitted dose curve; in most records, active means well fitted curve in the direction sought with a large enough effect in the repeat runs; inconclusive means weak or mixed curves; inactive means no such curve, though single readings can be large; an effect the other way counts as inactive or inconclusive.
On the % scale 0 is the no-effect control and ±100 the full control effect.

Chain of Thyrotropin receptor (Homo sapiens) (P16473 whole entry, looked up): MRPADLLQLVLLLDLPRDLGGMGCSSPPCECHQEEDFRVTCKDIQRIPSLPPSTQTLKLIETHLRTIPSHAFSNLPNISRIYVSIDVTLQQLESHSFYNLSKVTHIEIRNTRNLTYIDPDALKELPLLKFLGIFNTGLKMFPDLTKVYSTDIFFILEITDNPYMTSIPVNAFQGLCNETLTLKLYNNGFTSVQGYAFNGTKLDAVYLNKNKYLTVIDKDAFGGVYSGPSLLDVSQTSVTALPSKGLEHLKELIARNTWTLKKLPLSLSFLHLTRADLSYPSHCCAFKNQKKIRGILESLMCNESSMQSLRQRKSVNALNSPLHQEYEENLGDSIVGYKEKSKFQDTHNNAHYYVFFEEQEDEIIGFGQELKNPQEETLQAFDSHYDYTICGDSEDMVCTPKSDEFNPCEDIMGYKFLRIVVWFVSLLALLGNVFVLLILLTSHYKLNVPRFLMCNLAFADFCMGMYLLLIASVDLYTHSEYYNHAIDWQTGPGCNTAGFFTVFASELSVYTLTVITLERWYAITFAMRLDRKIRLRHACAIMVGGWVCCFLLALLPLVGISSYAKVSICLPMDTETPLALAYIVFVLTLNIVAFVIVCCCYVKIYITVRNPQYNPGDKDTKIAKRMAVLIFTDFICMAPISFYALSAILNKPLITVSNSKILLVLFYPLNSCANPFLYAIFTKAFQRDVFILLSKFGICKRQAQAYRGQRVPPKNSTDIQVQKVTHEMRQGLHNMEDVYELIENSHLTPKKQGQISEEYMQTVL
Chain of Luciferin 4-monooxygenase (Photinus pyralis) (P08659 whole entry, looked up): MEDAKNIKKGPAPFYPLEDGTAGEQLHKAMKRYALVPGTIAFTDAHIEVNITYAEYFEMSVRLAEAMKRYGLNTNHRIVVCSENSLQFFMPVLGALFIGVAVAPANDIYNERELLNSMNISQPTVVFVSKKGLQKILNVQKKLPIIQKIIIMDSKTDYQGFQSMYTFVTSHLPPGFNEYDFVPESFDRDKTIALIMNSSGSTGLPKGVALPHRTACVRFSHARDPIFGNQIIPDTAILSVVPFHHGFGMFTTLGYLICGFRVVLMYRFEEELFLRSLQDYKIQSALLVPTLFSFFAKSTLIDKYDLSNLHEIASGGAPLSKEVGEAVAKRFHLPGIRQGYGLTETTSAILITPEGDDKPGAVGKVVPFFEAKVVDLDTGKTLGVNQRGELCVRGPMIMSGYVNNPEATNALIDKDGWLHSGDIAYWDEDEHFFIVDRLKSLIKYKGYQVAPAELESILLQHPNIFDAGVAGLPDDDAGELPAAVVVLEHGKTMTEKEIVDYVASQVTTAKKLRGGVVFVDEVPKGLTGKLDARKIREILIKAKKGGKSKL

For `CC(C)(C(=O)c1cccnc1)c1cccnc1`, the Potency entry in assay [1], in [2], in [3], in assay [4], in [5] and in assay [6] was “inactive” throughout. The Potency result in assay [7], in [8], in assay [9], in [10], in assay [12] and in [13] was “inactive” throughout. In addition, the Potency result in [14] and in assay [15] was “inactive” each time. Also, the compound was classed as inactive in assay [11].
Turning to `O=S(=O)(O)CO`, the Potency result in assay [1], in [2], in assay [3], in [4], in assay [5] and in [6] was “inactive” throughout. The Potency result in assay [7], in assay [8], in assay [9], in [10], in [12] and in [13] was “inactive” each time. In addition, the Potency entry in assay [14] and in [15] was “inactive” throughout. Besides, in assay [11], the compound was classed as inactive.
`Cc1ccc(Cl)cc1N`: the Potency result in [1], in [2], in assay [3], in assay [4], in assay [5] and in assay [6] was “inactive” each time. Besides, the Potency entry in assay [7], in assay [8], in assay [9], in assay [10], in [12] and in [13] was “inactive” throughout. Besides, the Potency entry in assay [14] and in assay [15] was “inactive” throughout. For the same compound, the compound was classed as inactive in assay [11].
Take `Oc1cccc2[nH]ccc12`: the Potency entry in assay [1], in assay [2], in assay [3], in assay [4], in [5] and in assay [6] was “inactive” throughout. Also, the Potency entry in assay [7], in assay [8], in [9], in assay [12], in [13] and in assay [14] was “inactive” each time. The result in assay [11] was inactive.
On to `CCC(Cl)CC(Cl)C(Cl)C(Cl)C(Cl)C(C)Cl` (configuration not stated), for which the viability change, negative = cytotoxic in assay [1] was -2.15% [at 19 µM]; in assay [3] it was -5.9% [at 19 µM]; in assay [7], -3.01% [at 19 µM]. The activity change, negative = inhibition in assay [2] is -6.92% [at 23.6 µM]. For the same compound, the activity change, negative = cytotoxicity in [4] is -3.5% [at 19 µM]; in assay [9], -3.49% [at 15.8 µM]; in assay [12] it was -5.22% [at 31.6 µM]; in [13], -1.2% [at 15.8 µM]. Also, the activity, negative = inhibition in assay [5] was 94.1% [at 19 µM]. The Potency in assay [6] is 2650 nM (active). Moreover, the activation was 15.8% [at 19 µM] in assay [8] and 0.0674% [at 15.8 µM] in assay [11]. Also, the activation (H2AX phosphorylation) in assay [10] was -1.57% [at 31.6 µM]. For the same compound, the cytotoxicity in assay [15] is 15.1% [at 15.8 µM].
With `CS(=O)(=O)c1ccc([C@@H](C[C@H]2CCC(=O)C2)C(=O)Nc2cnccn2)cc1Cl`, the Potency entry in [1], in assay [2], in assay [3], in assay [4], in [5] and in [6] was “inactive” each time. For the same compound, the Potency entry in assay [7], in assay [8], in assay [9], in assay [10], in assay [12] and in assay [13] was “inactive” throughout. The Potency result in assay [14] and in assay [15] was “inactive” in each case. The outcome in [11] was inactive.
On to `O=c1[nH][nH]c(=O)c2cc([N+](=O)[O-])ccc12`, for which the Potency result in assay [1], in assay [2], in assay [3], in [4], in assay [5] and in assay [6] was “inactive” throughout. Moreover, the Potency result in [7], in assay [8], in assay [9], in assay [10], in assay [12] and in assay [13] was “inactive” throughout. Besides, the Potency result in assay [14] and in assay [15] was “inactive” each time. The result in [11] was inactive.
With `COC(OC)OC`, the Potency entry in [1], in assay [2], in assay [3], in [4], in assay [5] and in assay [6] was “inactive” in each case. Moreover, the Potency result in assay [7], in assay [8], in assay [9], in [10], in [12] and in assay [13] was “inactive” each time. For the same compound, the Potency result in assay [14] and in [15] was “inactive” throughout. In addition, the outcome in assay [11] was inactive.

These data come from PubChem BioAssay (Tox21).
